Results filed as inconclusive are left out. Active and inactive are the calls of the source. Unless noted, calls follow the shape of the dose curve; as a rule, active = well fitted curve in the direction sought with a large enough effect in the repeat runs; inconclusive = weak or mixed curves; inactive = no such curve, though single readings can be large; an effect the other way counts as inactive or inconclusive.
Tests used:
[1] = qHTS assay to identify small molecule antagonists of the vitamin D receptor (VDR) signaling pathway - cell viability counter screen (AID 743225); also: % is scaled to controls: 0 for no effect and ±100 for the full control effect; nearly all actives have a fitted effect of over 50% in size
Summary of the method: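 Read-out: CellTiter-Glo luminescence measured 30 min after reagent addition at room temperature. Cells were VDR-bla HEK 293T exposed 16 h at 37C, 5% CO2, to compound with 3 nM final calcitriol agonist.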

[2] = qHTS assay to identify small molecule agonists of the endoplasmic reticulum stress response signaling pathway (AID 1159516; active = well fitted activation curve with a large enough effect in the signal ratio in the repeat runs, not every such curve was filed as active; the % refers to the signal ratio; also: % is scaled to controls: 0 for no effect and ±100 for the full control effect)
Summary of the method: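 CellSensor ESRE-bla HeLa cells, carrying a beta-lactamase reporter driven by the ER stress response element, were plated overnight and exposed to compounds for 5 hr at 37 C. Reporter activity was read as FRET substrate fluorescence after 2 hr at room temperature.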

[3] = qHTS assay to identify small molecule agonists of the endoplasmic reticulum stress response signaling pathway - cell viability counter screen (AID 1159517; calls by dose curve; also: series mostly up to about 61 µM; % is scaled to controls: 0 for no effect and ±100 for the full control effect; nearly all actives have a fitted effect of over 50% in size)
Summary of the method: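 HeLa cells carrying an ESRE-driven beta-lactamase reporter receive compound for 5 hr at 37 C. Cell viability is then gauged with CellTiter-Glo by luminescence, 30 min at room temperature.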

[4] = qHTS assay to identify small molecule antagonists of the retinoid-related orphan receptor gamma (ROR-gamma) signaling pathway - cell viability counter screen (AID 1159520); also: % is scaled to controls: 0 for no effect and ±100 for the full control effect; nearly all actives have a fitted effect of over 50% in size
Summary of the method: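 Cytotoxicity was read from cellular ATP (CellTiter-Glo luminescence) after 16 hr at 37 C with 1 uM doxycycline induction. The inducer was added 2 hr after compound transfer to Tet-on ROR gamma CHO cells.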

[5] = target: Nuclear receptor ROR-gamma (Homo sapiens) (UniProt P51449); experiment: qHTS assay to identify small molecule antagonists of the retinoid-related orphan receptor gamma (ROR-gamma) signaling pathway (AID 1159521;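 also: CHO cells with doxycycline inducible ROR-gamma driving an RORE luciferase reporter; top concentration of the series differs between compounds; % is scaled to controls: 0 for no effect and ±100 for the full control effect; nearly all actives have a fitted effect of over 50% in size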)
Summary of the method: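 CHO Tet-on RORγ, RORE-luc reporter. Cpd 2 h pre-incubation, then dox hyclate 1 uM final, 16 h, 37 C/5% CO2. ONE-Glo luminescence; decrease = antagonist.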

[6] = qHTS assay to identify small molecule agonists of the AP-1 signaling pathway - cell viability counter screen (AID 1159525; calls by dose curve; also: nearly all actives have a fitted effect of over 55% in size)
Summary of the method: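 Luminescent ATP readout (Cell Titer Glo, 30 min RT), normalised to DMSO and tetra n-octyl ammonium bromide controls. Cells were ME-180 AP-1-bla in 0.5% dialyzed FBS Opti-MEM, with a 5 h, 37 °C compound exposure.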

[7] = qHTS assay to identify small molecule agonists of the AP-1 signaling pathway (AID 1159526; calls by dose curve; also: % is scaled to controls: 0 for no effect and ±100 for the full control effect)
[8] = target: Retinoic acid receptor RXR-alpha (Homo sapiens) (UniProt P19793); experiment: qHTS assay to identify small molecule agonists of the RXR signaling pathway (AID 1159527; calls by dose curve; also: % is scaled to controls: 0 for no effect and ±100 for the full control effect; nearly all actives have a fitted effect of over 35% in size)
Chain of Retinoic acid receptor RXR-alpha (Homo sapiens) (P19793 whole entry, looked up): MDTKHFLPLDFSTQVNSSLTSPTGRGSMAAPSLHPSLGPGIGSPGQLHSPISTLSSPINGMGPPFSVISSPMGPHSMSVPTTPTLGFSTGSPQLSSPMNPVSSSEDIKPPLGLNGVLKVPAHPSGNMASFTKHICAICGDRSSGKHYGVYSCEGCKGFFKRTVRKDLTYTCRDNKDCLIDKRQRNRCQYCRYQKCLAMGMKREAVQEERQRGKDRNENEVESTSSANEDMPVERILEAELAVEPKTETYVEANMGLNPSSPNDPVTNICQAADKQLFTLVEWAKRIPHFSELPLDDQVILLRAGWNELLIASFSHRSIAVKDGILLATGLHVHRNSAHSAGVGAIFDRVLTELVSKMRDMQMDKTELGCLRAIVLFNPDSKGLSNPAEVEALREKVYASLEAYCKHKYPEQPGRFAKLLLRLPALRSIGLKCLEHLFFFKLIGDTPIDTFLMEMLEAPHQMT
Summary of the method: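 Read-out: beta-lactamase FRET ratio (405 nm excitation, 460 and 530 nm emission) after 2 hr substrate loading at room temperature. Cells were RXR-alpha-UAS-bla HEK 293T treated with compounds for 16 hr in 2% charcoal-stripped FBS medium.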

[9] = qHTS assay to identify small molecule antagonists of the retinoid acid receptor (RAR) signaling pathway - cell viability counter screen (AID 1159551); also: % is scaled to controls: 0 for no effect and ±100 for the full control effect; nearly all actives have a fitted effect of over 35% in size
Summary of the method: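 C3RL4 cells were seeded overnight at 37 C, then treated with compounds plus 1 uM (final) retinol for 6 h at 37 C. Viability was read as ATP by CellTiter-Glo luminescence after 30 min at room temperature.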

[10] = qHTS assay to identify small molecule agonists of the retinoic acid receptor (RAR) signaling pathway (AID 1159553); also: % is scaled to controls: 0 for no effect and ±100 for the full control effect
Summary of the method: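 C3RL4 cells carrying a RARE luciferase reporter were plated overnight at 37 C, then exposed to compounds in DMSO for 6 hr at 37 C and 5% CO2. Luminescence was read 30 min after luciferase reagent addition at room temperature.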

[11] = qHTS assay to identify small molecule antagonists of the estrogen related receptor (ERR) signaling pathway from Tox21 library - cell viability counter screen (AID 1224834); also: % is scaled to controls: 0 for no effect and ±100 for the full control effect; nearly all actives have a fitted effect of over 30% in size
Summary of the method: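 ERR reporter cells were plated 6 h before compound addition, then exposed to test compounds in DMSO for 17.5 h at 37 C. Viability was read as CellTiter-Fluor fluorescence after a 30-minute incubation at 37 C.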

[12] = target: Luciferin 4-monooxygenase (Photinus pyralis) (UniProt P08659); experiment: qHTS assay to identify small molecule inhibitors of firefly luciferase (AID 1224835); also: series mostly up to about 120 µM; % is scaled to controls: 0 for no effect and ±100 for the full control effect; nearly all actives have a fitted effect of over 25% in size
Chain of Luciferin 4-monooxygenase (Photinus pyralis) (P08659 whole entry, looked up): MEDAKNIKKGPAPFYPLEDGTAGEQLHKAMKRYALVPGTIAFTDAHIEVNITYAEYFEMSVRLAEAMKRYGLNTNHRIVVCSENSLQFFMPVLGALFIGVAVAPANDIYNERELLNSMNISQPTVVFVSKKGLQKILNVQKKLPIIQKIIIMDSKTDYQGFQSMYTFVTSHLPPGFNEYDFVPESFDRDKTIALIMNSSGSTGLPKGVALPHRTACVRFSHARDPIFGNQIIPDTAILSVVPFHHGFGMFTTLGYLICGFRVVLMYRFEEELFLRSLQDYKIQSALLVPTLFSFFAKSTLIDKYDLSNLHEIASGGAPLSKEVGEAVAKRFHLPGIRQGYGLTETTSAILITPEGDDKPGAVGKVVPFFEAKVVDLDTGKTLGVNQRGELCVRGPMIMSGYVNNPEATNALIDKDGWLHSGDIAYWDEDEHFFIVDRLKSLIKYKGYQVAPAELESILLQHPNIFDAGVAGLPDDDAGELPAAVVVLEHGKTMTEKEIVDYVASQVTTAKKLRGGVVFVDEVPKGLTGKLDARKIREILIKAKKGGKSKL
Summary of the method: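 Inhibition of purified Photinus luciferase is measured by luminescence. Substrate levels (D-luciferin, ATP) sit at their KM values. Each compound is tested in a concentration series.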

[13] = qHTS assay to identify small molecule agonists of the constitutive androstane receptor (CAR) signaling pathway - cell viability counter screen (AID 1224836); also: series mostly up to about 92 µM; % is scaled to controls: 0 for no effect and ±100 for the full control effect; nearly all actives have a fitted effect of over 45% in size
Summary of the method: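 HepG2-CYP2B6-hCAR, 2500 cells/well, 4 h pre-incubation; cpd 15 conc + PK11195 0.75 uM final; 23 h, 37 C/5% CO2; CellTiter-Fluor, fluorescence.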

[14] = qHTS assay to identify small molecule antagonists of the constitutive androstane receptor (CAR) signaling pathway - cell viability counter screen (AID 1224837); also: series mostly up to about 92 µM; % is scaled to controls: 0 for no effect and ±100 for the full control effect; nearly all actives have a fitted effect of over 45% in size
Summary of the method: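 HepG2 cells stably expressing hCAR and a CYP2B6-2.2kb reporter were plated and pre-incubated 4 hr at 37 C/5% CO2, then given compounds at 15 concentrations plus 50 nM CITCO (final). After 23 hr, viability was read by CellTiter-Fluor fluorescence.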

[15] = qHTS assay to identify small molecule antagonists of the estrogen related receptor signaling pathway with the pleiotropic PPARgamma coactivator (PGC) from Tox21 10K library - cell viability counter screen (AID 1224840; active = well fitted cell-killing curve with a large enough effect in the repeat runs, not every such curve was filed as active; also: % is scaled to controls: 0 for no effect and ±100 for the full control effect; nearly all actives have a fitted effect of over 40% in size)
Summary of the method: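 PGC/ERR cells were seeded at 2,000 cells/well and left 6 hours at 37 C/5% CO2 before pin-tool addition of compounds in DMSO. After 17.5 hours at 37 C, CellTiter-Fluor was added and fluorescence read 30 minutes later.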

[16] = qHTS assay to identify small molecule agonists of the RXR signaling pathway - cell viability counter screen (AID 1159529)
Summary of the method: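 HEK 293T RXRa-bla cells, 2% CS-FBS; 5 h settle; cpd 16 h 37 C, 5% CO2; CellTiter-Glo 30 min RT, luminescence. Tetraoctyl ammonium bromide as positive control.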

[17] = qHTS assay to identify small molecule antagonists of the retinoic acid receptor (RAR) signaling pathway (AID 1159552)
Summary of the method: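 Cells of the C3RL4 line were seeded, incubated overnight, then dosed with compounds in DMSO followed immediately by retinol (1 uM final). Six hours later luciferase detection reagent went in; signal was measured after 30 min at RT.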

[18] = target: Nuclear receptor subfamily 1 group I member 3 (Homo sapiens) (UniProt Q14994); experiment: qHTS assay to identify small molecule antagonists of the constitutive androstane receptor (CAR) signaling pathway (AID 1224838); also: % is scaled to controls: 0 for no effect and ±100 for the full control effect; nearly all actives have a fitted effect of over 40% in size
Chain of Nuclear receptor subfamily 1 group I member 3 (Homo sapiens) (Q14994 whole entry, looked up): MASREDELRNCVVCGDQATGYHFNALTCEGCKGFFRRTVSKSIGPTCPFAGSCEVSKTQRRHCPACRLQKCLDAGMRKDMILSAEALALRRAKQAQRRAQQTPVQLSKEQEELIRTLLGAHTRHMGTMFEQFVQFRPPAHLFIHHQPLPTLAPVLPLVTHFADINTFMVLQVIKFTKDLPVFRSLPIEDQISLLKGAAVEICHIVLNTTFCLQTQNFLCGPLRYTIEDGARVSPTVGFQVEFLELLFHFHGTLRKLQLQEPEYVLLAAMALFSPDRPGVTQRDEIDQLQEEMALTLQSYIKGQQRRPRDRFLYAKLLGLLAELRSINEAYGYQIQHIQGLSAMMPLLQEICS
Summary of the method: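 HepG2 cells stably co-transfected with hCAR and a CYP2B6-2.2kb luciferase reporter were seeded 4 h before compound addition at 15 concentrations. Cells were stimulated with 50 nM CITCO (final) for 24 h at 37 C; luciferase luminescence was then read.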

[19] = target: Nuclear receptor subfamily 1 group I member 3 (Homo sapiens) (UniProt Q14994); experiment: qHTS assay to identify small molecule agonists of the constitutive androstane receptor (CAR) signaling pathway (AID 1224839);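 also: HepG2 cells stably carrying human CAR and a CYP2B6 luciferase reporter; series mostly up to about 92 µM; % is scaled to controls: 0 for no effect and ±100 for the full control effect; nearly all actives have a fitted effect of over 15% in size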
Summary of the method: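 HepG2-CYP2B6-hCAR cells, 2500/well, 4 h pre-incubation; compounds 15 conc.; PK11195 0.75 uM final; 24 h, 37 C/5% CO2; ONE-Glo luciferase read.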

NC[C@H]1O[C@H](O[C@H]2[C@H](O)[C@@H](O[C@H]3O[C@H](CO)[C@@H](O)[C@H](N)[C@H]3O)[C@H](N)C[C@@H]2N)[C@H](N)[C@@H](O)[C@@H]1O
inactive: outcome [1] | Potency [2] | outcome [3] | activity, negative = cytotoxicity [4] 0.5% [at 19 µM] | activity change, negative = inhibition [5] -19.4% [at 19 µM] | viability change, negative = cytotoxic [6] 1.49% [at 15.8 µM] | activation [7] 0.424% [at 15.8 µM] | activation [8] 4.18% [at 15.8 µM] | activity change, negative = cytotoxicity [9] -1.43% [at 19 µM] | Potency [10] | viability change, negative = cytotoxic [11] 2% [at 19 µM] | activity change, negative = inhibition [12] -4.17% [at 23.6 µM] | viability change, negative = cytotoxic [13] -10.3% [at 19 µM] | activity change, negative = cytotoxicity [14] -13.6% [at 19 µM] | viability change, negative = cytotoxic [15] 1.41% [at 19 µM]

CN(C)c1ccncc1
inactive: outcome [1] | Potency [2] | outcome [3] | outcome [4] | outcome [5] | outcome [6] | Potency [7] | Potency [8] | Potency [16] | outcome [9] | outcome [17] | Potency [10] | Potency [12] | outcome [13] | outcome [14] | outcome [18] | Potency [19] | outcome [15]

C=COCCCCO
inactive: outcome [1] | Potency [2] | outcome [3] | outcome [4] | outcome [5] | outcome [6] | Potency [7] | Potency [8] | Potency [16] | outcome [9] | outcome [17] | Potency [10] | outcome [11] | Potency [12] | outcome [13] | outcome [14] | outcome [15]

CC(C)C(=O)Nc1cccc(C2CN3CCSC3=N2)c1 (configuration not stated)
inactive: Potency [2] | outcome [3] | outcome [4] | outcome [5] | outcome [6] | Potency [7] | Potency [8] | outcome [9] | outcome [17] | Potency [10] | Potency [12] | outcome [13] | outcome [14]

N=C(N)N1CCc2ccccc2C1
inactive: activation [2] 1.42% [at 6.95 µM] | activity, negative = cytotoxicity [4] 7.51% [at 8.39 µM] | activity change, negative = inhibition [5] -0.777% [at 8.39 µM] | viability change, negative = cytotoxic [6] 6.37% [at 6.97 µM] | activation [7] -0.863% [at 6.97 µM] | activation [8] 5.64% [at 6.98 µM] | activity change, negative = cytotoxicity [16] 2.64% [at 6.97 µM] | activity change, negative = cytotoxicity [9] -0.951% [at 8.39 µM] | activity, negative = inhibition [17] -2.43% [at 8.39 µM] | activation [10] -0.224% [at 8.36 µM] | viability change, negative = cytotoxic [11] 2.84% [at 8.39 µM] | activity change, negative = inhibition [12] -2.87% [at 10.5 µM] | viability change, negative = cytotoxic [13] -1.33% [at 8.39 µM] | activity change, negative = cytotoxicity [14] 1.11% [at 8.39 µM] | viability change, negative = cytotoxic [15] -0.866% [at 8.39 µM]

O=c1[nH]c(=O)c2cn[nH]c2[nH]1
inactive: outcome [1] | Potency [2] | outcome [3] | outcome [4] | outcome [5] | outcome [6] | Potency [7] | Potency [8] | outcome [9] | outcome [17] | Potency [10] | outcome [11] | Potency [12] | outcome [13] | outcome [14] | outcome [18] | Potency [19]

CC(C)C[P+](C)(CC(C)C)CC(C)C
inactive: outcome [1] | Potency [2] | outcome [4] | outcome [5] | outcome [6] | Potency [7] | Potency [8] | Potency [16] | outcome [9] | outcome [17] | Potency [10] | outcome [11] | Potency [12] | outcome [13] | outcome [14] | outcome [18] | outcome [15]

— PubChem BioAssay (Tox21)
